# In article PMC7862700, “An all-to-all approach to the identification of sequence-specific readers for epigenetic DNA modifications on cytosine”:
# What was measured:
# Assay in all cases: DAPPL (digital affinity profiling via proximity ligation, sequencing); 10 mM Tris-HCl pH 7.5, 50 mM NaCl, 1 mM DTT, 4% glycerol, room temperature, 30 min; GST-TFs on glutathione beads, 16-mer random dsDNA library, 0.1% formaldehyde crosslink after washing; high values mean tight binding
# [1] = target: T1, FLI1 (Homo sapiens, UniProt Q01543 1-452); conditions: protein: recombinant; tags: N-terminal GST; dsDNA, one strand shown
# T1 sequence: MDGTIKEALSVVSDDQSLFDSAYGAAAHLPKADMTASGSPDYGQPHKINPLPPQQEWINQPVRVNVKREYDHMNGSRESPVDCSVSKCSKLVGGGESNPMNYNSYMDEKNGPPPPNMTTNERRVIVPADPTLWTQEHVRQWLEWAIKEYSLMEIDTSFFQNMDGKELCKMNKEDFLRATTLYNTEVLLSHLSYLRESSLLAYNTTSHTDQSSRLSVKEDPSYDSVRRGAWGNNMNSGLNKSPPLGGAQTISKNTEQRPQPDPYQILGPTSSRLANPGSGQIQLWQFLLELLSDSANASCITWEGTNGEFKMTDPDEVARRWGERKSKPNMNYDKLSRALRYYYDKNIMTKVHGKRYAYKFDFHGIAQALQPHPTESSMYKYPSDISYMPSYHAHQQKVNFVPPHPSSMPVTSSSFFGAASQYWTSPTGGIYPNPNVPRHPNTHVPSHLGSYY
# Procedure, shortened: (§1)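 Binding signal is defined as a hexamer's read frequency for one factor over its frequency for the tag-only sample. To obtain reads, GST-fused human transcription factors were expressed in yeast, captured on glutathione beads, barcoded with DNA and pooled with that sample. Pools met 200 nmole of a 16-mer random double-stranded DNA library in Tris/NaCl/DTT/glycerol buffer for 30 min at room temperature before washing, 0.1% formaldehyde crosslinking, proximity ligation (BsaI/T4 ligase, 1 h, 37 °C), PCR and Illumina NextSeq500 sequencing.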
# [2] = target: T2, ELK1 (Homo sapiens, UniProt P19419 1-428); conditions: protein: recombinant; tags: N-terminal GST; dsDNA, one strand shown
# T2 sequence: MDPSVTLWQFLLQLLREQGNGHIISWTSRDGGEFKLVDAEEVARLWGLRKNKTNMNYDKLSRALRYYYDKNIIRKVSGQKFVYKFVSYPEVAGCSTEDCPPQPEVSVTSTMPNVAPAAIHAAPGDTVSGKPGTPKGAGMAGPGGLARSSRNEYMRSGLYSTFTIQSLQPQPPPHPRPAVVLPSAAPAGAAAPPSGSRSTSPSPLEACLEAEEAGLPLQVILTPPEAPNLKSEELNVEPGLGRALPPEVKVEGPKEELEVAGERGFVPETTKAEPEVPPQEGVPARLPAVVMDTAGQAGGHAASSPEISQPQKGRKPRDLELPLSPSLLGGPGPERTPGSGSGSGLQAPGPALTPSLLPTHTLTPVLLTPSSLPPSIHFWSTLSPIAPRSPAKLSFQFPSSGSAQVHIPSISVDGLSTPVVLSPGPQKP
# Procedure, shortened: as §1
# [3] = target: T3, GABPA (Homo sapiens, UniProt Q06546 1-454); conditions: protein: recombinant; tags: N-terminal GST; dsDNA, one strand shown
# T3 sequence: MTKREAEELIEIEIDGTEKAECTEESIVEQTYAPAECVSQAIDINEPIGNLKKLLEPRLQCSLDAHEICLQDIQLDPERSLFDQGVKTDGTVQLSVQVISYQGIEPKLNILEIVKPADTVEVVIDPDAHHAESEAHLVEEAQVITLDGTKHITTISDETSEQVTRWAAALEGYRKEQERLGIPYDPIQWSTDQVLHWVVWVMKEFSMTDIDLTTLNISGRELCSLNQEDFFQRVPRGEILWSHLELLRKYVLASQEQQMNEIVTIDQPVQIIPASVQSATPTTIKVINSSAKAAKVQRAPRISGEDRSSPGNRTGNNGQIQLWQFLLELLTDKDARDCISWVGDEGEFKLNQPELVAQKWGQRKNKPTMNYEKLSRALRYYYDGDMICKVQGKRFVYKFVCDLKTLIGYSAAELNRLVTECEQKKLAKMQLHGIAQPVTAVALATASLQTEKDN
# Procedure, shortened: as §1
# [4] = target: T4, ERG (Homo sapiens, UniProt P11308 1-479); conditions: protein: recombinant; tags: N-terminal GST; dsDNA, one strand shown
# T4 sequence: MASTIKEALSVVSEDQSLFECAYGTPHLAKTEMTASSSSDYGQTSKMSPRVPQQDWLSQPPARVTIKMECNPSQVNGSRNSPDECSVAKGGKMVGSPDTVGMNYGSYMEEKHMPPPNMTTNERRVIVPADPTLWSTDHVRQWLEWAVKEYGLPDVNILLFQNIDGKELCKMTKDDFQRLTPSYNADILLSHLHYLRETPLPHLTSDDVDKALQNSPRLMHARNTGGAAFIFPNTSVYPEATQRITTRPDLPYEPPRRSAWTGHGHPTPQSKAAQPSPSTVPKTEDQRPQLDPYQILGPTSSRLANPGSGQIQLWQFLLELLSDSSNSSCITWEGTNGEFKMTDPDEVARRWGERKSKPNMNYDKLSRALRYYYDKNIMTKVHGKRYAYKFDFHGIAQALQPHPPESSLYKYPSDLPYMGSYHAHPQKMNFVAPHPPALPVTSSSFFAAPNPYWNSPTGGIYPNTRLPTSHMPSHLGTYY
# Procedure, shortened: as §1
# [5] = target: ELF1 (Homo sapiens, UniProt P32519 1-619); conditions: protein: recombinant; tags: N-terminal GST; dsDNA, one strand shown
# Procedure, shortened: as §1
# [6] = target: T5, EHF (Homo sapiens, UniProt Q9NZC4 1-300); conditions: protein: recombinant; tags: N-terminal GST; dsDNA, one strand shown
# T5 sequence: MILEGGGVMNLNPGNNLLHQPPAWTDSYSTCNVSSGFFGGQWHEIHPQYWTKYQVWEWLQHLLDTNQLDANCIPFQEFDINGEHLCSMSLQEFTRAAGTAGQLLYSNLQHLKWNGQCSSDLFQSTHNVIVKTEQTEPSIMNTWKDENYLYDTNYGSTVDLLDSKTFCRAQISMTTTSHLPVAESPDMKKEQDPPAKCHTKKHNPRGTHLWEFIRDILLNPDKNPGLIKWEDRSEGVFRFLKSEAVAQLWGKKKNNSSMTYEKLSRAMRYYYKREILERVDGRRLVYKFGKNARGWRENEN
# Procedure, shortened: as §1
# [7] = target: SPI1 (Homo sapiens, UniProt P17947 1-270); conditions: protein: recombinant; tags: N-terminal GST; dsDNA, one strand shown
# Procedure, shortened: as §1
# [8] = target: SPIB (Homo sapiens, UniProt Q01892 1-262); conditions: protein: recombinant; tags: N-terminal GST; dsDNA, one strand shown
# Procedure, shortened: as §1
# [9] = target: T6, ELK3 (Homo sapiens, UniProt P41970 1-407); conditions: protein: recombinant; tags: N-terminal GST; dsDNA, one strand shown
# T6 sequence: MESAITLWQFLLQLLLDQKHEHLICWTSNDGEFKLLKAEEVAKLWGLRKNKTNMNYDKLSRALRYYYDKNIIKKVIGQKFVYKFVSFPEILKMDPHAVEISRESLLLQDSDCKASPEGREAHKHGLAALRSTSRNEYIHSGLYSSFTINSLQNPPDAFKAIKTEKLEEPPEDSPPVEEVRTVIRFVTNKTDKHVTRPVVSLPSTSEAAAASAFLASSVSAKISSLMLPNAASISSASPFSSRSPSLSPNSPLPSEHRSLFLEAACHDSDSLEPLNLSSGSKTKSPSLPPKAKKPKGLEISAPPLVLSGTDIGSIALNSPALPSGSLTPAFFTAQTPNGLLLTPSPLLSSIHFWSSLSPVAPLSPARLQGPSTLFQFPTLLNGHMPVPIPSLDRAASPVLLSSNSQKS
# Procedure, shortened: as §1
# [10] = target: T7, FEV (Homo sapiens, UniProt Q99581 1-238); conditions: protein: recombinant; tags: N-terminal GST; dsDNA, one strand shown
# T7 sequence: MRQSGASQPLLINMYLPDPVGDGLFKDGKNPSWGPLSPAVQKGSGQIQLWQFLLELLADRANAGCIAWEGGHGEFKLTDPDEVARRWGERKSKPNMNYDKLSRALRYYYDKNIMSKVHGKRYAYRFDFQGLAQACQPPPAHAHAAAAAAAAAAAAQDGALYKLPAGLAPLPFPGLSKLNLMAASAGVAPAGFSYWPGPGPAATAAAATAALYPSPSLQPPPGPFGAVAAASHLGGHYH
# Procedure, shortened: as §1
# [11] = target: ETV5 (Homo sapiens, UniProt P41161 1-510); conditions: protein: recombinant; tags: N-terminal GST; dsDNA, one strand shown
# Procedure, shortened: as §1
# [12] = target: HSF1 (Homo sapiens, UniProt Q00613 1-529); conditions: protein: recombinant; tags: N-terminal GST; chain copies: 3; dsDNA, one strand shown
# Procedure, shortened: as §1
# [13] = target: T8, SPIC (Homo sapiens, UniProt Q8N5J4 1-248); conditions: protein: recombinant; tags: N-terminal GST; dsDNA, one strand shown
# T8 sequence: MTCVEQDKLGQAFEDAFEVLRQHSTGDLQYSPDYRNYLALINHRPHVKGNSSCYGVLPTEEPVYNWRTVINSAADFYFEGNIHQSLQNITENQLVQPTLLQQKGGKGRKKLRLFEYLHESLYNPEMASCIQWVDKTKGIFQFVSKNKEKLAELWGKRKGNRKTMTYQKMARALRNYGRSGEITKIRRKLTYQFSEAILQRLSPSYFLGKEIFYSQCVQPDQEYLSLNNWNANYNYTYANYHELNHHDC
# Procedure, shortened: as §1
# [14] = target: ELF4 (Homo sapiens, UniProt Q99607 1-663); conditions: protein: recombinant; tags: N-terminal GST; dsDNA, one strand shown
# Procedure, shortened: as §1
# [15] = target: T9, ELK4 (Homo sapiens, UniProt P28324-2 1-405); conditions: protein: recombinant; tags: N-terminal GST; dsDNA, one strand shown
# T9 sequence: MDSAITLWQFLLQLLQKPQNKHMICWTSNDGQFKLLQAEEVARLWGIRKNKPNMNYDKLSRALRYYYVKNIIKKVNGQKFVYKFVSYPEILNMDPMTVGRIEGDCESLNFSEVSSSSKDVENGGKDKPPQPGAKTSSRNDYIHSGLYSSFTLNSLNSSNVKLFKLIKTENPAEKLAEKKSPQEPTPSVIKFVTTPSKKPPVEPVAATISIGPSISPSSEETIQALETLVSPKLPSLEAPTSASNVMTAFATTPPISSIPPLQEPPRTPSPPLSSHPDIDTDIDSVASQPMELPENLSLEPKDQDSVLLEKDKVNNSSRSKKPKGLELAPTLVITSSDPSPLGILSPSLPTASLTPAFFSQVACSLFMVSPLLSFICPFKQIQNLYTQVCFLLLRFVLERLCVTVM
# Procedure, shortened: as §1
# [16] = target: T10, ETV2 (Homo sapiens, UniProt O00321 1-342); conditions: protein: recombinant; tags: N-terminal GST; dsDNA, one strand shown
# T10 sequence: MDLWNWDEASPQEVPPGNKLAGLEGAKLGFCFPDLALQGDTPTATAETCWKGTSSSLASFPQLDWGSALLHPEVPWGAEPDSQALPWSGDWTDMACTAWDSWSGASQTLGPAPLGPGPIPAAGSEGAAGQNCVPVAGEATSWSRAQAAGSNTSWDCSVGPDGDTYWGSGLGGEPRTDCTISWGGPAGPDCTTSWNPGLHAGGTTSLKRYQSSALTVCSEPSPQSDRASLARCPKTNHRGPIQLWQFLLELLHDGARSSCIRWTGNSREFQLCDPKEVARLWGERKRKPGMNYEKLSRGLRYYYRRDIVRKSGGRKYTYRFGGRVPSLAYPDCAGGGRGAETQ
# Procedure, shortened: as §1
# [17] = target: T11, ELF3 (Homo sapiens, UniProt P78545 1-371); conditions: protein: recombinant; tags: N-terminal GST; dsDNA, one strand shown
# T11 sequence: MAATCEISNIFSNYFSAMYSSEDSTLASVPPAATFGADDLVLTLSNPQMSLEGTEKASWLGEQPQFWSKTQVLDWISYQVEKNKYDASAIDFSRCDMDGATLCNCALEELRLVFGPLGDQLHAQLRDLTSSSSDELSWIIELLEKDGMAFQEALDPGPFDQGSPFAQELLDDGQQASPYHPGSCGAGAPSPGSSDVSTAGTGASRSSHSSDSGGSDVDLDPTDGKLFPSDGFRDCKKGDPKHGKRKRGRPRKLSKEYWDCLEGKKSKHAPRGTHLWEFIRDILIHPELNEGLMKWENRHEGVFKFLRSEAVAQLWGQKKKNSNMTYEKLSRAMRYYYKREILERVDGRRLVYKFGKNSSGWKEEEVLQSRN
# Procedure, shortened: as §1
# [18] = target: CRX (Homo sapiens, UniProt O43186 1-299); conditions: protein: recombinant; tags: N-terminal GST; dsDNA, one strand shown
# Procedure, shortened: as §1
# [19] = target: ETV1 (Homo sapiens, UniProt P50549 1-477); conditions: protein: recombinant; tags: N-terminal GST; dsDNA, one strand shown
# Procedure, shortened: as §1
# ELF1, sequence (P32519 whole entry): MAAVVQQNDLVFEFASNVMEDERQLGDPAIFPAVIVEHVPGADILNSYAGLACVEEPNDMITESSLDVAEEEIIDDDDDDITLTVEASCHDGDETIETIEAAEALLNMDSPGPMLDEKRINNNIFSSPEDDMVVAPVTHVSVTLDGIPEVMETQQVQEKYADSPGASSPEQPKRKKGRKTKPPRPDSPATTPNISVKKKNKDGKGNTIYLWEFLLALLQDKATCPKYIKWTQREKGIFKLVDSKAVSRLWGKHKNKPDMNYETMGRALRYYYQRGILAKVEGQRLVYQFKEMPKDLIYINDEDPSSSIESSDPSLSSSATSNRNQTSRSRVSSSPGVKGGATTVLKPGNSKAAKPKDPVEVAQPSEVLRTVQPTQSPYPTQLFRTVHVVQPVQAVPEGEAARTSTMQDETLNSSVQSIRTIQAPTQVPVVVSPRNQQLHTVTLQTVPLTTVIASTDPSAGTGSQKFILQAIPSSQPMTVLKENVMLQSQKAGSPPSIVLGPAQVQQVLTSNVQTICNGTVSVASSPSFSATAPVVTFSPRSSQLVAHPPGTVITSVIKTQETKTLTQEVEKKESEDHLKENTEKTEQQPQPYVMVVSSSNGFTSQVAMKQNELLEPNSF
# SPIB, sequence (Q01892 whole entry): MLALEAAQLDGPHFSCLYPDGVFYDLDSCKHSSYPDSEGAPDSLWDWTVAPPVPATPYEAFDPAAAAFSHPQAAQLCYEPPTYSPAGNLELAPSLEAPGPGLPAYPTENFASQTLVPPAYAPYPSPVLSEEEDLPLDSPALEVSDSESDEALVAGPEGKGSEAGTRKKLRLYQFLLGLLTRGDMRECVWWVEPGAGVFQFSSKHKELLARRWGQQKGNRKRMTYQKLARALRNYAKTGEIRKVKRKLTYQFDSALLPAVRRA
# ELF4, sequence (Q99607 whole entry): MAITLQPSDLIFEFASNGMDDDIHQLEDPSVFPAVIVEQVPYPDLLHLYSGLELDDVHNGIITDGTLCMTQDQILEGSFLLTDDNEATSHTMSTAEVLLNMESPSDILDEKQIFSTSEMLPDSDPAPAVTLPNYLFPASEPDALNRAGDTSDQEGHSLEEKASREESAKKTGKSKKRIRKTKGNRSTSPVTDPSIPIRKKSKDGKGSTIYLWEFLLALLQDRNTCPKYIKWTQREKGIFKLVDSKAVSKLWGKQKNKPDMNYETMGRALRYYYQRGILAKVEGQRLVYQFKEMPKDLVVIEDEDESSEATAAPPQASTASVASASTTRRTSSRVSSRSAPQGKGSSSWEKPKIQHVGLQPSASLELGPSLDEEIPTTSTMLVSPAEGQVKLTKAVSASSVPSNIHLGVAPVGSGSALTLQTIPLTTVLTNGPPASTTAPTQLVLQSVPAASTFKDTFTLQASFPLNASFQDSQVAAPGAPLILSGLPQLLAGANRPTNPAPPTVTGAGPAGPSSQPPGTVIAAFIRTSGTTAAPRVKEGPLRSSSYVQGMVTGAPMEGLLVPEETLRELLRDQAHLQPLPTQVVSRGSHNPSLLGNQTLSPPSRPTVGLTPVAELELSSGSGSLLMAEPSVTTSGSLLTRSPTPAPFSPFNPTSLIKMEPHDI
# ETV1, sequence (P50549 whole entry): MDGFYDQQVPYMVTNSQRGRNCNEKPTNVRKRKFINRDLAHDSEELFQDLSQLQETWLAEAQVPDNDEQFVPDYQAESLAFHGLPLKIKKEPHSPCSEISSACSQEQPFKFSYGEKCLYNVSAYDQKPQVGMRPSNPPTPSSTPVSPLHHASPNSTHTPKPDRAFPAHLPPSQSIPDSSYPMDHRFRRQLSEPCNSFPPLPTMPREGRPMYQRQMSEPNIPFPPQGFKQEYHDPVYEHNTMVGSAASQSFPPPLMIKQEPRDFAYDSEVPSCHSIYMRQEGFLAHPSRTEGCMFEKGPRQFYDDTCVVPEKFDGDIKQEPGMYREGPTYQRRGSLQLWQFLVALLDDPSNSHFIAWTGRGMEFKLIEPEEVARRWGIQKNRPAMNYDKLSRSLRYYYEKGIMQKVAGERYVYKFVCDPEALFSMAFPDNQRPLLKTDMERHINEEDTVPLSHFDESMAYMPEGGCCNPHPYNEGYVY
# ETV5, sequence (P41161 whole entry): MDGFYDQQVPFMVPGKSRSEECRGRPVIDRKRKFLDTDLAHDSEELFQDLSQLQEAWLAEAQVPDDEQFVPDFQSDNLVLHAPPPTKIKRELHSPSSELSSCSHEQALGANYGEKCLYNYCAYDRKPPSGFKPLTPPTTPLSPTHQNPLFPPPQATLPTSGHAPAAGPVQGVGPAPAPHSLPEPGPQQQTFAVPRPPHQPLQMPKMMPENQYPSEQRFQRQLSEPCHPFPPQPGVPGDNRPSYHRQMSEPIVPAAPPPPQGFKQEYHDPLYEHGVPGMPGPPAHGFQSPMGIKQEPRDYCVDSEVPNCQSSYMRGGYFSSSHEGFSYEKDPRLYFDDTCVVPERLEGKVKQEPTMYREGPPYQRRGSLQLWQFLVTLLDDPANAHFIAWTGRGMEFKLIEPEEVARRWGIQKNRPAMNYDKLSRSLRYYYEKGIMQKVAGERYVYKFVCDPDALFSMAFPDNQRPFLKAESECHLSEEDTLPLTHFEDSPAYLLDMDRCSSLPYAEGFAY
# CRX, sequence (O43186 whole entry): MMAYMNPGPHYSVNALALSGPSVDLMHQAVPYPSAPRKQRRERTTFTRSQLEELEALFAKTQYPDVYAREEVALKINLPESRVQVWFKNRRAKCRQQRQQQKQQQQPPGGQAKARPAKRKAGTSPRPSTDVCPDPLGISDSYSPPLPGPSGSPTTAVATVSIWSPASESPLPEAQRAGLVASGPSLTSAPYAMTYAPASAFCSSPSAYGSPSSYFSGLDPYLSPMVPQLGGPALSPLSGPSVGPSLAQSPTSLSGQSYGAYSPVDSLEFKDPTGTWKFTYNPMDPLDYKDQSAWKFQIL
# HSF1, sequence (Q00613 whole entry): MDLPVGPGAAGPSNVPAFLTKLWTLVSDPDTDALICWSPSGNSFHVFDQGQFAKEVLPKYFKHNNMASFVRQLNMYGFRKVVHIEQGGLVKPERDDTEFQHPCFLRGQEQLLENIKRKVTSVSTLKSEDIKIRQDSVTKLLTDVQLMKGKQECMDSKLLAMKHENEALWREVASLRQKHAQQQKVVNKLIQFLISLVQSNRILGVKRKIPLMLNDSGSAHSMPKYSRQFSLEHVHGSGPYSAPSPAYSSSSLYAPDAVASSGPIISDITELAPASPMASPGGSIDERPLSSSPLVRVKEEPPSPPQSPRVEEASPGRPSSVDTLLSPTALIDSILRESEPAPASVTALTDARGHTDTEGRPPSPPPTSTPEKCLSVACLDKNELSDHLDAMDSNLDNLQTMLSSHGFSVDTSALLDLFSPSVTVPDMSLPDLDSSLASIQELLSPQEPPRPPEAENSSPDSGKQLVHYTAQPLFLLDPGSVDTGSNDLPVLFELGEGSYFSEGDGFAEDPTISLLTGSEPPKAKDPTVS
sequence,measurement,setting,value
TTTAAG,binding signal,[1],"1.3 fold enrichment (6-mer frequency, TF over GST control)"
same,binding signal,[2],"1.33 fold enrichment (6-mer frequency, TF over GST control)"
same,binding signal,[3],"1.38 fold enrichment (6-mer frequency, TF over GST control)"
same,binding signal,[4],"1.33 fold enrichment (6-mer frequency, TF over GST control)"
same,binding signal,[5],"1.34 fold enrichment (6-mer frequency, TF over GST control)"
same,binding signal,[6],"1.27 fold enrichment (6-mer frequency, TF over GST control)"
same,binding signal,[7],"1.42 fold enrichment (6-mer frequency, TF over GST control)"
same,binding signal,[8],"1.31 fold enrichment (6-mer frequency, TF over GST control)"
same,binding signal,[9],"1.46 fold enrichment (6-mer frequency, TF over GST control)"
same,binding signal,[10],"1.31 fold enrichment (6-mer frequency, TF over GST control)"
same,binding signal,[11],"1.34 fold enrichment (6-mer frequency, TF over GST control)"
same,binding signal,[12],"1.87 fold enrichment (6-mer frequency, TF over GST control)"
same,binding signal,[13],"1.47 fold enrichment (6-mer frequency, TF over GST control)"
same,binding signal,[14],"1.29 fold enrichment (6-mer frequency, TF over GST control)"
same,binding signal,[15],"1.22 fold enrichment (6-mer frequency, TF over GST control)"
same,binding signal,[16],"1.38 fold enrichment (6-mer frequency, TF over GST control)"
same,binding signal,[17],"1.28 fold enrichment (6-mer frequency, TF over GST control)"
same,binding signal,[18],"2.81 fold enrichment (6-mer frequency, TF over GST control)"
same,binding signal,[19],"1.28 fold enrichment (6-mer frequency, TF over GST control)"
